# Assay results: the supplement of paper PMC8728848
# The entries come from a sample that favours the strongest signals as a whole.
# B1: Pa IMPa (Pseudomonas aeruginosa), Q9I5W4 (protein)
# chain: MSLSTTAFPSLQGENMSRSPIPRHRALLAGFCLAGALSAQAATQEEILDAALVSGDSSQLTDSHLVALRLQQQVERIRQTRTQLLDGLYQNLSQAYDPGAASMWVLPANPDNTLPFLIGDKGRVLASLSLEAGGRGLAYGTNVLTQLSGTNAAHAPLLKRAVQWLVNGDPGAATAKDFKVSVVGVDKTAALNGLKSAGLQPADAACNALTDASCASTSKLLVLGNGASAASLSATVRARLQAGLPILFVHTNGWNQSSTGQQILAGLGLQEGPYGGNYWDKDRVPSSRTRTRSVELGGAYGQDPALVQQIVDGSWRTDYDWSKCTSYVGRTTCDDVPGLSDFSKRVDVLKGALDAYNQKAQNLFALPGTTSLRLWLLWADAVRQNIRYPMDKAADTARFQETFVADAIVGYVREAGAAQKELGSYAGQRQQSMPVSGSEETLTLTLPSAQGFTAIGRMAAPGKRLSIRIEDAGQASLAVGLNTQRIGSTRLWNTRQYDRPRFLKSPDIKLQANQSVALVSPYGGLLQLVYSGATPGQTVTVKVTGAASQPFLDIQPGEDSSQAIADFIQALDADKADWLEIRSGSVEVHAKVEKVRGSIDKDYGGDVQRFIRELNEVFIDDAYTLAGFAIPNQAKTPAIQQECAARGWDCDSETLHKLPGTQHINVDQYAQCGGGCSGNPYDQTWGLNPRGWGESHELGHNLQVNRLKVYGGRSGEISNQIFPLHKDWRVLREFGQNLDDTRVNYRNAYNLIVAGRAEADPLAGVYKRLWEDPGTYALNGERMAFYTQWVHYWADLKNDPLQGWDIWTLLYLHQRQVDKSDWDANKAALGYGTYAQRPGNSGDASSTDGNDNLLLGLSWLTQRDQRPTFALWGIRTSAAAQAQVAAYGFAEQPAFFYANNRTNEYSTVKLLDMSQGSPAWPFP
# B2: SLP (Clostridium difficile), Q183M8 (protein)
# chain: MATTGTQGYTVVKNDWKKAVKQLQDGLKDNSIGKITVSFNDGVVGEVAPKSANKKADRDAAAEKLYNLVNTQLDKLGDGDYVDFSVDYNLENKIITNQADAEAIVTKLNSLNEKTLIDIATKDTFGMVSKTQDSEGKNVAATKALKVKDVATFGLKSGGSEDTGYVVEMKAGAVEDKYGKVGDSTAGIAINLPSTGLEYAGKGTTIDFNKTLKVDVTGGSTPSAVAVSGFVTKDDTDLAKSGTINVRVINAKEESIDIDASSYTSAENLAKRYVFDPDEISEAYKAIVALQNDGIESNLVQLVNGKYQVIFYPEGKRLETKSLEHHHHHH
# Assays:
# Test in all cases: glycan array binding signal (z-score within array); higher = stronger binding
# Settings in all cases: glycan notation: IUPAC condensed, linker removed
# [1] = molecular target: GlcNAc(a1-4)Gal(b1-4)GlcNAc(b1-3)Gal(b1-4)GlcNAc
# Procedure, shortened: (§1)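 Columns mapping to the same glycan were averaged after glycan names were converted to IUPAC-condensed notation. The data come from 3228 arrays in the Consortium for Functional Glycomics database, limited to those with an available protein sequence. Binding is reported as a within-array Z-score averaged across arrays of one protein sequence and across linkers.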
# [2] = molecular target: GlcNAc(b1-2)[GlcNAc(b1-4)]Man(a1-3)[GlcNAc(b1-4)][GlcNAc(b1-2)[GlcNAc(b1-6)]Man(a1-6)]Man(b1-4)GlcNAc(b1-4)[Fuc(a1-6)]GlcNAc
# Procedure, shortened: as §1
# GlcNAc(b1-3)Fuc = molecular target: GlcNAc(b1-3)Fuc
# Procedure, shortened: as §1
# GlcNAc(b1-3)Gal(b1-4)Glc = molecular target: GlcNAc(b1-3)Gal(b1-4)Glc
# Procedure, shortened: as §1
# [3] = molecular target: GlcNAc(b1-3)Gal(b1-4)GlcNAc(b1-3)Gal(b1-4)GlcNAc(b1-2)Man(a1-3)[GlcNAc(b1-3)Gal(b1-4)GlcNAc(b1-3)Gal(b1-4)GlcNAc(b1-2)Man(a1-6)]Man(b1-4)GlcNAc(b1-4)GlcNAc
# Procedure, shortened: as §1
# [4] = molecular target: GlcNAc(b1-3)Gal(b1-4)GlcNAc(b1-3)Gal(b1-4)GlcNAc(b1-3)Gal(b1-4)GlcNAc(b1-3)Gal(b1-4)GlcNAc(b1-2)Man(a1-3)[GlcNAc(b1-3)Gal(b1-4)GlcNAc(b1-3)Gal(b1-4)GlcNAc(b1-3)Gal(b1-4)GlcNAc(b1-3)Gal(b1-4)GlcNAc(b1-2)Man(a1-6)]Man(b1-4)GlcNAc(b1-4)[Fuc(a1-6)]GlcNAc
# Procedure, shortened: as §1
# [5] = molecular target: GlcNAc(b1-3)Gal(b1-4)GlcNAc(b1-3)Gal(b1-4)GlcNAc(b1-3)Gal(b1-4)GlcNAc(b1-3)Gal(b1-4)GlcNAc(b1-2)[GlcNAc(b1-3)Gal(b1-4)GlcNAc(b1-3)Gal(b1-4)GlcNAc(b1-3)Gal(b1-4)GlcNAc(b1-3)Gal(b1-4)GlcNAc(b1-6)]Man(a1-6)[GlcNAc(b1-3)Gal(b1-4)GlcNAc(b1-3)Gal(b1-4)GlcNAc(b1-3)Gal(b1-4)GlcNAc(b1-3)Gal(b1-4)GlcNAc(b1-2)Man(a1-3)]Man(b1-4)GlcNAc(b1-4)[Fuc(a1-6)]GlcNAc
# Procedure, shortened: as §1
# [6] = molecular target: GlcNAc(b1-3)Gal(b1-4)GlcNAc(b1-3)[GlcNAc(b1-3)Gal(b1-4)GlcNAc(b1-3)]GalNAc
# Procedure, shortened: as §1
# Kdn(a2-3)Gal(b1-4)GlcNAc = molecular target: Kdn(a2-3)Gal(b1-4)GlcNAc
# Procedure, shortened: as §1
# [7] = molecular target: Man(a1-2)Man(a1-2)Man(a1-3)Man
# Procedure, shortened: as §1
# [8] = molecular target: Neu5Ac(a2-3)Gal(b1-3)GlcNAc(b1-3)Gal(b1-4)GlcNAc
# Procedure, shortened: as §1
# [9] = molecular target: Neu5Ac(a2-3)Gal(b1-3)GlcNAc(b1-3)GalNAc
# Procedure, shortened: as §1
# [10] = molecular target: Neu5Ac(a2-6)Gal(b1-4)GlcNAc(b1-2)Man
# Procedure, shortened: as §1
# [11] = molecular target: Neu5Ac(a2-6)Gal(b1-4)GlcNAc(b1-3)Gal(b1-4)GlcNAc
# Procedure, shortened: as §1
# [12] = molecular target: Neu5Ac(a2-8)Neu5Ac(a2-3)[Gal(b1-3)GalNAc(b1-4)]Gal(b1-4)Glc
# Procedure, shortened: as §1
# [13] = molecular target: Neu5Gc(b2-6)Gal(b1-4)GlcNAc
# Procedure, shortened: as §1
# Fuc(a1-2)Gal(b1-3)GlcNAc = molecular target: Fuc(a1-2)Gal(b1-3)GlcNAc
# Procedure, shortened: as §1
# [14] = molecular target: Fuc(a1-2)Gal(b1-3)GlcNAc(b1-3)Gal(b1-4)Glc
# Procedure, shortened: as §1
# [15] = molecular target: Fuc(a1-2)Gal(b1-3)[Fuc(a1-4)]GlcNAc
# Procedure, shortened: as §1
# [16] = molecular target: Fuc(a1-2)Gal(b1-4)GlcNAc(b1-2)Man(a1-3)[Fuc(a1-2)Gal(b1-4)GlcNAc(b1-2)Man(a1-6)]Man(b1-4)GlcNAc(b1-4)GlcNAc
# Procedure, shortened: as §1
# [17] = molecular target: Fuc(a1-2)Gal(b1-4)[Fuc(a1-3)]GlcNAc
# Procedure, shortened: as §1
# [18] = molecular target: Fuc(a1-2)[GalNAc(a1-3)]Gal(b1-3)GlcNAc
# Procedure, shortened: as §1
# [19] = molecular target: Gal(a1-3)Gal(b1-3)[Fuc(a1-4)]GlcNAc(b1-2)Man(a1-3)[Gal(a1-3)Gal(b1-3)[Fuc(a1-4)]GlcNAc(b1-2)Man(a1-6)]Man(b1-4)GlcNAc(b1-4)GlcNAc
# Procedure, shortened: as §1
# [20] = molecular target: Gal(a1-3)Gal(b1-4)[Fuc(a1-3)]GlcNAc
# Procedure, shortened: as §1
# [21] = molecular target: Gal(a1-4)Gal(b1-4)GlcNAc(b1-2)Man(a1-3)[Gal(a1-4)Gal(b1-4)GlcNAc(b1-2)Man(a1-6)]Man(b1-4)GlcNAc(b1-4)GlcNAc
# Procedure, shortened: as §1
# Gal(b1-2)Gal = molecular target: Gal(b1-2)Gal
# Procedure, shortened: as §1
# [22] = molecular target: Gal(b1-3)GalNAc(b1-4)[Neu5Ac(a2-3)]Gal(b1-4)Glc
# Procedure, shortened: as §1
# [23] = molecular target: Gal(b1-3)GlcNAc(b1-3)Gal(b1-4)Glc
# Procedure, shortened: as §1
# [24] = molecular target: Gal(b1-3)GlcNAc(b1-3)Gal(b1-4)[Fuc(a1-3)]GlcNAc(b1-6)[Gal(b1-3)GlcNAc(b1-3)]Gal(b1-4)Glc
# Procedure, shortened: as §1
# [25] = molecular target: Gal(b1-3)[Fuc(a1-4)]GlcNAc
# Procedure, shortened: as §1
# [26] = molecular target: Gal(b1-3)[Fuc(a1-4)]GlcNAc(b1-2)Man(a1-3)[Gal(b1-3)[Fuc(a1-4)]GlcNAc(b1-2)Man(a1-6)]Man(b1-4)GlcNAc(b1-4)GlcNAc
# Procedure, shortened: as §1
# [27] = molecular target: Gal(b1-3)[Fuc(a1-4)]GlcNAc(b1-2)Man(a1-3)[Gal(b1-3)[Fuc(a1-4)]GlcNAc(b1-2)Man(a1-6)]Man(b1-4)GlcNAc(b1-4)[Fuc(a1-6)]GlcNAc
# Procedure, shortened: as §1
# [28] = molecular target: Gal(b1-4)GlcNAc(b1-2)Man(a1-3)[Gal(b1-4)GlcNAc(b1-2)Man(a1-6)]Man(b1-4)GlcNAc(b1-4)GlcNAc
# Procedure, shortened: as §1
# [29] = molecular target: GalNAc(b1-4)GlcNAc(b1-2)Man(a1-3)[GalNAc(b1-4)GlcNAc(b1-2)Man(a1-6)]Man(b1-4)GlcNAc(b1-4)GlcNAc
# Procedure, shortened: as §1
# [30] = molecular target: GlcNAc(b1-3)Gal(b1-4)GlcNAc(b1-3)Gal(b1-4)GlcNAc
# Procedure, shortened: as §1
# Kdn(a2-3)Gal(b1-4)Glc = molecular target: Kdn(a2-3)Gal(b1-4)Glc
# Procedure, shortened: as §1
# [31] = molecular target: Man(a1-2)Man(a1-2)Man(a1-6)[Man(a1-3)]Man
# Procedure, shortened: as §1
# [32] = molecular target: Neu5Ac(a2-3)Gal(b1-3)GlcNAc6S
# Procedure, shortened: as §1
# [33] = molecular target: Neu5Ac(a2-3)Gal(b1-3)[Fuc(a1-4)]GlcNAc(b1-3)Gal(b1-4)[Fuc(a1-3)]GlcNAc
# Procedure, shortened: as §1
# [34] = molecular target: Neu5Ac(a2-3)Gal(b1-4)GlcNAc(b1-3)Gal(b1-4)GlcNAc
# Procedure, shortened: as §1
# [35] = molecular target: Neu5Ac(a2-6)Gal(b1-4)GlcNAc(b1-3)Gal(b1-4)GlcNAc(b1-3)Gal(b1-4)GlcNAc
# Procedure, shortened: as §1
# Neu5Ac(a2-6)GalNAc = molecular target: Neu5Ac(a2-6)GalNAc
# Procedure, shortened: as §1
# [36] = molecular target: Neu5Ac9Ac(a2-3)Gal(b1-4)GlcNAc
# Procedure, shortened: as §1
binder,measurement,setting,value
B1,glycan array binding signal (z-score),[1],-0.321
same,glycan array binding signal (z-score),[2],1.41
same,glycan array binding signal (z-score),GlcNAc(b1-3)Fuc,1.37
same,glycan array binding signal (z-score),GlcNAc(b1-3)Gal(b1-4)Glc,-0.08
same,glycan array binding signal (z-score),[3],-0.305
same,glycan array binding signal (z-score),[4],7.78
same,glycan array binding signal (z-score),[5],0.125
same,glycan array binding signal (z-score),[6],17.5
same,glycan array binding signal (z-score),Kdn(a2-3)Gal(b1-4)GlcNAc,-0.467
same,glycan array binding signal (z-score),[7],-0.474
same,glycan array binding signal (z-score),[8],0.474
same,glycan array binding signal (z-score),[9],0.273
same,glycan array binding signal (z-score),[10],-0.409
same,glycan array binding signal (z-score),[11],-0.371
same,glycan array binding signal (z-score),[12],-0.007
same,glycan array binding signal (z-score),[13],-0.305
B2,glycan array binding signal (z-score),Fuc(a1-2)Gal(b1-3)GlcNAc,-0.17
same,glycan array binding signal (z-score),[14],3.53
same,glycan array binding signal (z-score),[15],-0.18
same,glycan array binding signal (z-score),[16],3.46
same,glycan array binding signal (z-score),[17],-0.174
same,glycan array binding signal (z-score),[18],-0.175
same,glycan array binding signal (z-score),[19],12.1
same,glycan array binding signal (z-score),[20],-0.186
same,glycan array binding signal (z-score),[21],0.537
same,glycan array binding signal (z-score),Gal(b1-2)Gal,-0.185
same,glycan array binding signal (z-score),[22],-0.141
same,glycan array binding signal (z-score),[23],3.65
same,glycan array binding signal (z-score),[24],-0.152
same,glycan array binding signal (z-score),[25],-0.182
same,glycan array binding signal (z-score),[26],7.99
same,glycan array binding signal (z-score),[27],5.55
same,glycan array binding signal (z-score),[28],-0.173
same,glycan array binding signal (z-score),[29],6.19
same,glycan array binding signal (z-score),[30],-0.209
same,glycan array binding signal (z-score),Kdn(a2-3)Gal(b1-4)Glc,-0.2
same,glycan array binding signal (z-score),[31],-0.17
same,glycan array binding signal (z-score),[32],-0.167
same,glycan array binding signal (z-score),[33],-0.057
same,glycan array binding signal (z-score),[34],-0.18
same,glycan array binding signal (z-score),[35],-0.187
same,glycan array binding signal (z-score),Neu5Ac(a2-6)GalNAc,-0.177
same,glycan array binding signal (z-score),[36],-0.188
